Calls of active or inactive are those of the source.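 How the source made its calls: active means calcium retention capacity relative to untreated control above about 1.1 ratio (limit read from the data); inactive means the rest.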
Experiment: mtPTP inhibition via calcium retention, dose response, biochemical, dry powder samples, uHTS hits, Calcium Green-5N (AID 743360)
Conditions: isolated mitochondria, Ca retention capacity

CRC/CRC0 ratio at 12.5 uM (higher = more inhibition), active:
COc1ccc(Cl)cc1C(=O)Nc1ccc(N2CCN(C)CC2)cc1 1.2
O=C(Nc1ccc(CN2CCCCC2)cc1)c1cc(OCc2ccccc2)ccc1Cl 2.26
COc1c(Cl)cccc1NC(=O)c1cc(-c2cccc(O)c2)on1 1.82
COc1ccc(Cl)cc1C(=O)Nc1ccc(CCN2CCN(C(=O)OC(C)(C)C)CC2)cc1 1.37
CN1CCN(Cc2ccc(NC(=O)c3cccc(OCc4ccccc4)c3)cc2)CC1 2.26
O=C(Nc1cc(Cl)ccc1F)c1cc(-c2cccc(O)c2)on1 6.53
CN1CCN(CCc2ccc(NC(=O)c3cccc(OCc4ccccc4)c3)cc2)CC1 2.05
CN1CCN(c2ccc(NC(=O)c3cccc(OCc4ccccc4)c3)cc2)CC1 1.52

CRC/CRC0 ratio at 12.5 uM (higher = more inhibition), inactive:
COc1ccc(Cl)cc1C(=O)Nc1ccccc1 1.07
O=S(=O)(Nc1ccc(CCN2CCCCC2)cc1)c1ccc(F)c(Cl)c1 1.07
CN1CCN(c2ccc(NS(=O)(=O)c3ccc(F)c(Cl)c3)cc2)CC1 1.08
COc1ccc(Cl)cc1C(=O)Nc1ccc(N2CCCCC2)cc1 1.05
O=S(=O)(Nc1ccc(CN2CCCCC2)cc1)c1cccc(Cl)c1 1.03
COc1ccc(Cl)cc1C(=O)Nc1cccc(CN2CCN(C(=O)OC(C)(C)C)CC2)c1 1.08
CN1CCN(CCc2ccc(NS(=O)(=O)c3cccc(Cl)c3)cc2)CC1 > 1
COc1ccc(Cl)cc1S(=O)(=O)Nc1ccc(N2CCN(C)CC2)cc1 1.03

— PubChem BioAssay AID743360 (Molecular Libraries Program, Specialized Chemistry Center, …, 2014)
